Compound activity deposited in PubChem BioAssay by National Center for Advancing Translational Sciences (NCATS).
In the library only some 14% were active in any assay of this set; here they are far more common.
4MU fluor – compounds fluorescent in 4-MU spectral region; 11% of 59,000 active; compound autofluorescence, 340/450 nm, 4-MU equivalents; hits give high values; max dye-equivalent concentration, M; in the data active = max dye-equivalent concentration above about 10 nM; inconclusive = mostly about 1.1 nM to 9.6 nM
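Compounds in 100 mM Tris, pH 8.0, incubated 15 min at room temperature, then fluorescence read at 340 nm excitation/450 nm emission. Signal converted to 4-MU dye-equivalent concentration using an on-plate six-point 4-MU standard curve.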
HADH2 inh – HADH2 (human) dehydrogenase inhibition | recombinant HADH2, NADH fluorescence, beta-hydroxybutyryl-CoA | Potency, µM (doses to about 57.1 µM), inactives show top-dose activity change, negative = inhibition, usual class: inhibitors | 3.4% of 73,000 active | Q99714; also: potency is read from the fitted curve at half-maximal effect; % is scaled to controls: 0 for no effect and ±100 for the full control effect; nearly all actives have a fitted effect of over 60% in size
Target sequence (Q99714 whole entry, looked up, one chain of several): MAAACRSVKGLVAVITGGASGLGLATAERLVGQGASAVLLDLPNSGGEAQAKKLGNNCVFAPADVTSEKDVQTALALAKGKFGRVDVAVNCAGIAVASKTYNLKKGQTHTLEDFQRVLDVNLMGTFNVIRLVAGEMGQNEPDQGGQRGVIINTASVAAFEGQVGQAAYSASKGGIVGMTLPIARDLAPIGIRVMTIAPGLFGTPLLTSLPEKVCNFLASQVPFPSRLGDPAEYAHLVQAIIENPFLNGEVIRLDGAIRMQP
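His-tagged recombinant enzyme from E. coli, 20 nM, preincubated 15 min RT with compound; reaction started with 1 mM NAD+ and 90 uM beta-hydroxybutyryl-CoA in 100 mM Tris-HCl pH 9.0. NADH fluorescence (ex 360/em 450) read over 4 min; last-minus-first difference.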
HSD17B inhib – HSD17B dehydrogenase inhibition | Q99714 | Potency, µM (doses to about 57.1 µM), inactives show at the highest dose activity change, negative = inhibition, usual class: inhibitors | recombinant HSD17B10, NADH fluorescence kinetic | 7.6% of 75,000 active;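 also: the protocol describes HADH2 (HSD17B10) and not the HSD17B4 of the title; potency is read from the fitted curve at half-maximal effect; % is scaled to controls: 0 for no effect and ±100 for the full control effect; nearly all actives have a fitted effect of over 70% in size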
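20 nM HADH2, pH 9.0 Tris/Tween; cpd preinc 15 min RT; start w/ 1 mM NAD+ + 90 uM b-hydroxybutyryl-CoA; kinetic fluor ex360/em450 q30s x 4 min; delta last-first.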
CRE Fsk mod – CRE-bla signaling modulation under forskolin stimulation. CHO CRE-bla reporter (cAMP response element driving beta-lactamase), forskolin EC10, beta-lactamase ratio. Potency, µM (series often up to 38.2 µM), for the others: at the top dose activity change, negative = inhibition, most hits filed as activators. 2.5% of 71,000 active; active = well fitted activation curve with a large enough effect in the signal ratio, with a control signal flat, not every such curve was filed as active; inconclusive = small, poorly fitted or top-dose-only effect, or effect the other way, or a change in a side signal; the % refers to the signal ratio; also: potency is read from the fitted curve at half-maximal effect; % of control where 0% means no effect
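Using CellSensor CRE-bla CHO cells in Opti-MEM with 0.5% dialyzed FBS, compounds were titrated with EC10 NKH 477 for 3 h at 37 °C. CCF4 ratio (460/530 nm) gave %Activity; AC50 derived.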
A350 fluor – A350 region autofluorescence. max dye-equivalent concentration, M. Compound autofluorescence, 340/450 nm, Alexa 350 dye-equivalents; hits give high values. 11% of 59,000 active; in the data active = max dye-equivalent concentration above about 10 nM; inconclusive = mostly about 1.1 nM to 9.6 nM
AID923 – qHTS Assay for Allosteric/Competitive Inhibitors of Caspase-1: Spectroscopic Profiling in AFC Spectral Region. compound fluorescence, AFC spectral region (405/520 nm). Potency, µM (doses to about 57.5 µM), for inactives: at the highest dose fluorescence increase, most hits filed as activators. 1.1% of 75,000 active; also: potency is read from the fitted curve at half-maximal effect; 0% is about no effect
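Titrations up to 57 uM read every 20 sec for 3 min (405/520 nm) with 50 nM caspase 1 and 5 uM Ac-WEHD-AFC, pH 7.5 HEPES buffer. Fluorescence-vs-time intercept gave baseline, scaled against on-plate AFC standard.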
An asterisk follows results filed as active; i = inactive; ? = inconclusive; . = not tested or not shown; ! = a repeat was not active; [ ] = dose if it differs, or a comment. Unless noted, calls follow the shape of the dose curve; as a rule, active = well fitted curve in the direction sought with a large enough effect; inconclusive = small, poorly fitted or top-dose-only effect, or another doubt; inactive = no such curve, though single readings can be large; an effect the other way counts as inactive or inconclusive.

SMILES	4MU fluor	HADH2 inh	HSD17B inhib	CRE Fsk mod	A350 fluor	AID923
Fc1cccc2sc(Nc3nnc(-c4ccco4)o3)nc12	1.35e-08M*	?	25.1µM*	9.4%	3.86e-08M*	-1.7%
CCCN1Cc2cccc(C(=O)Nc3ccc(OC)c(OC)c3)c2C1=O	1.27e-08M*	2.5%	6.7%	-1.5%	1.83e-08M*	1.2%
O=C(CSc1cccc2cccnc12)N1CCCC1	7.87e-08M*	15.8µM*	25.1µM*	-19.5%	8.55e-08M*	-1.1%
COc1cccc(-c2cncnc2NCc2cccc(C)c2)c1	i	-26.5%	-9.8%	1.7%	i	2.1%
O=C(Nc1nnc(C2CCCO2)s1)c1cccs1 (stereo not given)	2.85e-08M*	?	25.1µM*	3.8%	2.93e-08M*	2.8%
Cc1sc2ncnc(SCC(=O)NC(=O)NCc3ccco3)c2c1C	i	-10.2%	-28.9%	12.6µM*	i	0.9%
CC(=O)c1ccc(S(=O)(=O)N(Cc2cc3cc4c(cc3[nH]c2=O)OCCO4)CC2CCCO2)cc1 (stereo not given)	?	-2.1%	4.7%	2.6%	?	0.4%
COC(=O)NC(c1cccc(C)c1)C(C(C)=O)C(=O)OC (stereo not given)	.	5.0%[11.4 µM]	-0.7%[11.4 µM]	.	.	4.4%[11.5 µM]
C[Si](C)(C)Cl	.	-10.0%	0.9%	-11.1%	.	-1.5%
COc1ccc(N/C=C2/CCCCC2=O)cc1	?	-11.2%	-7.5%	2.8%	?	-0.8%
CCN1C(C)=C(C(=O)OC)C(c2ccccc2)N2C(=O)[C@@]3(C(=O)OC)O[C@@]12C1C(=O)CCCC13 (stereo not given in full)	.	4.5%[11.4 µM]	1.2%[11.4 µM]	.	.	0.0%[11.5 µM]
C=CCOC(=O)C1=C(C)Nc2nnnn2C1c1cccc(OC)c1OC (stereo not given)	i	-1.7%	5.3%	?	i	-0.7%
CCOC(=O)c1ccc(NC(=O)CCC(CC)C(=O)O)cc1 (stereo not given)	i	.	.	.	i	.
Cc1ccc2c(C(=O)CN3CCN(C4CCCCC4)CC3)c(C)[nH]c2c1	1.24e-07M*	-1.5%	-15.7%	?	4.36e-08M*	2.7%
Cc1ccc(-c2cc(C(F)(F)F)n3ncc(C(=O)O)c3n2)cc1	?	-2.1%	-11.2%	0.9%	?	4.8%
CCOC(=O)C1CCCN(c2ncnc3c2cnn3-c2cccc(C)c2)C1 (stereo not given)	i	-4.5%	-14.3%	?	i	0.0%
CCOc1c(C)cc(-c2ncccc2O)cc1C	2.47e-07M*	25.1µM*	25.1µM*	5.1%	1.79e-07M*	-0.5%
Cn1c(SCC(=O)NCc2cccs2)nnc1-c1ccc(S(=O)(=O)N2CCCC2)cc1	i	-6.6%	2.8%	-3.9%	i	-0.1%
COC(=O)c1[nH]c2cc(OC)ccc2c1NC(=O)CN1CCC(C(N)=O)CC1	i	.	.	.	i	.
Cc1ncoc1C(=O)Nc1cccc(Cl)c1	i	?	-7.5%	8.4%	i	1.2%
COc1ccc(-c2cc(C(F)F)n3ncc(C(=O)N4CCSCC4)c3n2)cc1	1.35e-07M*	-18.2%	31.6µM*	?	1.55e-07M*	15.7%
CN1CCN(c2nc(-c3ccc(N(C)C)cc3)nc3ccccc23)CC1	i	3.4%	?	?	i	0.4%
CCOC(=O)c1cc2cc(OC)ccc2[nH]1	1.64e-08M*	.	.	.	2.01e-08M*	.
Cc1nc(SCC(=O)N2CCN(C(=O)c3ccco3)CC2)c2c(C)c(C)sc2n1	i	1.5%	7.0%	2µM*	i	-0.8%
Cc1ccc2[nH]c(=O)c(C(c3nnnn3CCc3ccccc3)N3CCOCC3)cc2c1 (stereo not given)	3.62e-08M*	-8.4%	?	-4.0%	3.51e-08M*	2.6%
SMILES	4MU fluor	HADH2 inh	HSD17B inhib	CRE Fsk mod	A350 fluor	AID923
CC(C)[C@@H](OCc1ccccc1)[C@H](C)/C=N\O[C@@H](C)c1cn([C@@H]2COC[C@@H]2O)nn1	.	6.4%[11.4 µM]	-2.5%[11.4 µM]	.	.	0.9%[11.5 µM]
COc1ccc(S(=O)(=O)NCC2CCC(C(=O)N3CCC4(CC3)OCCO4)CC2)cc1 (stereo not given)	i	0.3%	10.2%	2.3%	i	-1.7%
CC(=O)c1ccccc1[N+](=O)[O-]	.	2.9%	-1.7%	-9.5%	.	4.0%
Oc1c(Cl)cc(C(c2cc(Cl)c(O)c(Cl)c2)C(c2cc(Cl)c(O)c(Cl)c2)c2cc(Cl)c(O)c(Cl)c2)cc1Cl	i	?	3.16µM*	12.9%[7.6 µM]	i	-4.2%[11.5 µM]
COc1ccc(-c2nc3nc(C)c(Cc4ccccc4)c(=O)n3[nH]2)cc1	i	-17.3%	25.1µM*	?	i	3.3%
O=C(O)c1cccnc1SCC(=O)N1CCCCCC1	i	-0.1%	4.6%	-4.2%	?	-1.3%
Cc1ccc(S(=O)(=O)Nc2ccccc2C(N)=O)cc1	?	25.1µM*	31.6µM*	-9.8%	?	-0.8%
CC(C)N1CC23C=CC(O2)C(C(=O)OCc2ccccc2)C3C1=O (stereo not given)	.	3.0%	8.0%	-7.3%	.	1.6%
COCCNC(C)C(=O)Nc1ccc(Br)cc1 (stereo not given)	i	-6.3%	13.6%	-0.9%	i	-3.1%
c1ccc2c(c1)[nH]c1c(N3CCCC3)ncnc12	?	?	-13.7%	?	?	0.3%
COC(=O)Cc1c(C)nc2nc(NCc3c(F)cccc3Cl)[nH]n2c1=O	i	-0.8%	8.6%	-2.7%	i	2.2%
CC1(C)C(=O)N(CCN2CCC(C(=O)c3ccc(F)cc3)CC2)c2ccccc21	i	-8.1%	-1.9%	-9.9%	i	-0.8%
CC(=O)C1CCC2C3CC=C4CC(O)CC[C@@]4(C)C3CC[C@]12C (stereo not given in full)	.	.	20.4%	.	.	-1.0%
Cc1cnc(C(=O)Nc2ccccc2-n2cccc2)cn1	?	-3.5%	6.7%	25.4%	1.07e-08M*	-1.5%
C=C(Cl)COc1ccc2c(C)cc(=O)oc2c1	.	?	25.1µM*	?	.	1.2%
Cc1cccc2sc(NC(=O)C3CCCO3)nc12 (stereo not given)	1.54e-07M*	-0.3%	-6.0%	?	1.86e-07M*	0.6%
FC(F)(F)c1cc(-c2cccs2)nc(N2CCOCC2)n1	4.9e-08M*	?	12.6µM*	?	5.84e-08M*	-1.1%
Cc1nc2ccccc2c2oc(C(=O)NCc3ccc4c(c3)OCO4)cc12	.	-19.4%	-9.3%	19.8%	.	2.9%
CCCCCOC(=O)Cc1c(O)c2ccccc2n(C)c1=O	i	-27.6%	31.6µM*	3.2%	i	3.2%
N[C@H](C(=O)N[C@@H]1C(=O)N2C(C(=O)O)=C(Cl)CS[C@@H]12)c1ccccc1	3.29e-08M*!	3.16µM*!	?	14.3%[17.1 µM]	2.91e-08M*!	4.2%[25.7 µM]
